Consider 95 molecules from PubChem BioAssay AID686970 (National Center for Advancing Translational Sciences (NCATS), 2013).

SMILES strings stand for the structures. The whole screen tested about 360,000 compounds, of which about 6,000 (1.7%) were called active. Inconclusive results (about 8%) are left out. For the sample, actives were picked, then their nearest neighbours and some compounds at random. A number with no mark means an inactive call. Calls come from the whole dose curve; as a rule, active = well fitted cell-killing curve with a large enough effect; inconclusive = small, poorly fitted or top-dose-only effect, or effect the other way; inactive = flat fitted curve, though single readings scatter.
Potency is the fitted concentration of half-maximal effect.

A short description of the assay: qHTS for induction of synthetic lethality in tumor cells producing 2HG: qHTS for the HT-1080-NT fibrosarcoma cell line.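 For activity, negative = less viability: 0% = DMSO-treated cells and -100% = media-only wells without cells.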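 Note: NT is the 2HG producing partner of a matched IDH1 knockdown line; nearly all actives have a fitted effect of over 55% in size.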 To be noted: HT-1080-NT fibrosarcoma viability, CellTiter-Glo ATP luminescence, 48 h; series mostly up to 46.1 µM; activity, negative = less viability: at the top concentration. In a few lines:
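A 48-hour cytotoxicity screen used HT-1080-NT cells plated 2 hours before compound delivery. ATP-based CellTiter-Glo luminescence measured viability, normalized to DMSO and no-cell controls.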
(In qHTS, concentration-response curves come from the screen itself.)
`COc1ccc(C(CC(=O)Nc2ccc(C)cc2)NC(=O)C(F)(F)F)cc1` (stereo not given): the “activity, negative = less viability” value was 1.15%.

Take `COc1ccc(Nc2cc(=O)oc3ccccc23)cc1`: the Potency was 7.31 µM (active).

On to `CCCCCCCCCCOC(=O)Cn1c(COc2ccc(C)cc2)[n+](C)c2ccccc21`, for which the Potency was 18.4 µM (active). In the case of `CCOC(=O)c1c(NC(=O)COC(=O)c2ccc(S(=O)(=O)C(F)F)cc2)sc(C(=O)N(C)C)c1C`, the “activity, negative = less viability” value was 8.55%. Still for that read-out and setting: to `Cc1cccc(C)c1NC(=O)CNC(=O)c1ccc(N2CCOCC2)c([N+](=O)[O-])c1` belongs -0.0226%.

As to `COc1ccc(C(C(=O)NC2CCCCC2)N(C(=O)c2snc(C(N)=O)c2N)c2ccccc2OC)cc1` (stereo not given), the “activity, negative = less viability” value is -16%. As to `O=C(COc1ccc(S(=O)(=O)Nc2cccc(C(F)(F)F)c2)cc1)N1CCOCC1`, the “activity, negative = less viability” value is -3.05%.

Regarding `O=C(Nc1cccc(Cc2ccccc2)c1)Nc1ccc2nc([C@@H]3O[C@H](CO)[C@@H](O)[C@H](O)[C@H]3O)[nH]c2c1`, the “activity, negative = less viability” value is 12.1%.

For the molecule `Cc1c(CN2CCC(CO)(CCOc3ccccc3)CC2)[nH]c2ccc(Cl)cc12`, the Potency is 25.9 µM (active). Regarding `CCN1CCN(CC(=O)Nc2sc3c(c2C#N)CCC3)CC1`, the “activity, negative = less viability” value is 11.3%. Regarding `COc1ccc(C(C(=O)NCc2ccccc2)n2c(=O)c(-c3ccccc3)nc3ccccc32)cc1` (stereo not given), the “activity, negative = less viability” value was -16.2%. With `CC(=O)NC(c1cccc(F)c1)c1nc(-c2cccc(F)c2)cs1` (stereo not given), the “activity, negative = less viability” value is 1.42%. As for `COc1cc(SC#N)ccc1N=Cc1c(C)[nH]n(-c2ccc(C)cc2)c1=O`, the Potency was 25.9 µM (active). For `CC(C)CCNC(=O)c1[nH]c(C(F)(F)F)nc1-c1ccccc1`, the “activity, negative = less viability” value is 0.202%. Still for that read-out and setting: the value for `O=C1/C(=C/c2cccs2)CCc2ccccc21` was 2.39%; that for `O=S1(=O)CC(N2CCSCC2)CN1Cc1cn(Cc2cccc(Cl)c2)nn1` (stereo not given) was 18.5%. Regarding `COc1cc(/C=N/Nc2nc3ccccc3s2)ccc1O`, the Potency is 20.6 µM (active). For the molecule `Cc1cc(C(C)(C)C)cc(C)c1N`, the “activity, negative = less viability” value is 6.3%. Turning to `Cc1nnc(OCC(=O)NCCC2=CCCCC2)c2ccccc12`, the “activity, negative = less viability” value is 17.4%. Still for that read-out and setting: the value for `COc1ccccc1CNC(=O)c1cc(=O)c2ccccc2o1` was -4.66%. As to `Cc1cccc(NC(=O)CSc2nc3[nH]ncc3c(=O)[nH]2)c1`, the “activity, negative = less viability” value was 2.75%. Take `COc1cc(C=C(OC(C)=O)c2ccc3c(c2)OCO3)cc(OC)c1OC`: the “activity, negative = less viability” value is -12.3%. Consider `COc1ccc(Cc2nnc(NC(=O)Cc3cccs3)s2)cc1`, for which the “activity, negative = less viability” value is -7.23%. Consider `CN1C(CC(=O)Nc2ccc(Br)cc2)c2ccccc2CC1(C)C` (stereo not given), for which the Potency is 18.4 µM (active).

As to `COc1ccccc1NC(=O)C1CCCN1S(=O)(=O)c1ccc(Cl)cc1` (stereo not given), the “activity, negative = less viability” value was -2.2%. On the same count and under the same terms, the value for `CCCOc1ccc(/C=N/NC(=O)C2CC2)c(OCCC)c1` was -1.92%; that for `COc1ccc(/C=N/Nc2ccccc2C(=O)O)cc1` was -4.06%. Consider `CCc1ccccc1OCC(=O)Nc1nnc(C2CC2)s1`, for which the “activity, negative = less viability” value is 6.09%. For `CCOC(=O)[C@]12CCCC=C1N(Cc1ccc(Cl)cc1Cl)C(=O)[C@H](CC(=O)N1CCCCC1)C2`, the “activity, negative = less viability” value is 14.2%.

For `CN(C)c1ccc(Nc2c3c4c(cccc4n(C)c2=O)C(=O)c2ccccc2-3)cc1`, the Potency is 5.8 µM (active).

For `COCCCn1cc(CN2CC(N(C)C)CS2(=O)=O)nn1` (stereo not given), the “activity, negative = less viability” value is 23.5%. On to `CCC(Oc1ccccc1)C(=O)OCC(=O)Nc1c(C)nn(-c2ccccc2)c1C` (stereo not given), for which the “activity, negative = less viability” value was 13.5%. The same measure, in the same setting: the value for `Cc1cc(C)nc(N(C#N)CC(=O)Nc2ccccc2)n1` was -1.01%.

With `O=C(Nc1ccccc1)c1nnsc1S(=O)(=O)c1ccc(Cl)cc1`, the Potency is 20.6 µM (active).

With `COc1cccc(C(=O)Nc2ccc3nc4n(c(=O)c3c2)CCCCC4)c1`, the “activity, negative = less viability” value was 0.489%. For `Cc1[nH]n(-c2ccc(Cl)cc2)c(=O)c1/C=N/n1c(C)nc2ccccc2c1=O`, the Potency was 23.1 µM (active). As for `COCCNC(=O)c1cc2c(Br)ccc(Br)c2nc1N`, the “activity, negative = less viability” value is -6.43%.

Regarding `O=C(NC(Nc1nc2ccc([N+](=O)[O-])cc2s1)(C(F)(F)F)C(F)(F)F)c1ccccc1`, the Potency is 5.17 µM (active).

On to `O=S1(=O)CC(N2CCC(Cc3ccccc3)CC2)CN1Cc1ccccc1` (stereo not given), for which the “activity, negative = less viability” value is 2.96%.

Turning to `CCN1CCN(CCNC(=O)c2ccc(/C=C3/Sc4ccccc4N(Cc4cccc(C)c4)C3=O)cc2)CC1`, the Potency is 23.1 µM (active).

For the molecule `CCc1nnc(NC(=O)C2CCCN2S(=O)(=O)c2ccccc2)s1` (stereo not given), the “activity, negative = less viability” value is -5.38%. Still for that read-out and setting: to `COCCn1c(SCC(=O)Nc2ccc(F)cc2F)nc2c(c1=O)SCC2` belongs -4.25%; to `COc1ccc(/C=C2\CCc3ccccc3C2=O)c(OC)c1OC`, 2.07%. Turning to `Cc1ccccc1NC(=O)NCC1CCN(Cc2cccc(Cl)c2)CC1`, the “activity, negative = less viability” value was -6.74%. Same read-out and setting: the value for `CC1(C)CN(CCc2ccccc2)C(=O)[C@H]1CC(=O)Nc1ccc(Br)cc1` was -0.774%; that for `COc1cccc(OCC(=O)NCCS(=O)(=O)N2CCN(c3ccccc3)CC2)c1` was 8.66%. As for `CCCOc1ccc(C(=O)C(CCC(CNCC)C(=O)c2ccc(OCCC)cc2)CNCC)cc1` (stereo not given), the Potency is 16.4 µM (active). With `O=C(NC1=CC(=O)c2ccccc2C1=O)c1ccccc1`, the Potency was 7.31 µM (active). Regarding `Cc1ccc(Cc2c(-c3ccc(Cl)cc3)nc3c4ccccc4ccn23)cc1`, the “activity, negative = less viability” value was -19%.

`COc1ccc(CCNC(=O)Cc2ccc(C)cc2)cc1OC`: the “activity, negative = less viability” value is 2.44%. On the same count and under the same terms, the value for `COc1ccccc1CN1CCN(C(c2ccccc2)c2ccccc2)CC1` was -20.9%.

On to `CN(NS(=O)(=O)c1cccs1)c1ncc(C(F)(F)F)cc1Cl`, for which the “activity, negative = less viability” value was 6.3%.

In the case of `CCC1(CC)Cc2ccccc2-c2nc(CCl)[nH]c(=O)c21`, the “activity, negative = less viability” value was -27.6%.

Regarding `CC(C)(C)CC(=O)Nc1nnc(SCC(=O)NCc2cccs2)s1`, the “activity, negative = less viability” value was -2.03%. Same read-out and setting: to `CCOC(=O)c1cc(-c2sc(NC(=O)c3ccccc3)nc2C)n(Cc2ccccc2)n1` belongs -27.9%; to `Nc1nc2c(ncn2[C@@H]2O[C@H](CNCc3ccc(OCCCN4CCOCC4)cc3)[C@@H](O)[C@H]2O)c(=O)[nH]1`, 23.9%. On the same count and under the same terms, the value for `Cc1cccc(C)c1-n1nnnc1C1(C)CCC(=O)N1CCOc1ccccc1` (stereo not given) was 2.56%; that for `CS(=O)(=O)Nc1ccc(C2=NN(S(C)(=O)=O)C(c3cccs3)C2)cc1` (stereo not given) was 3.27%.

Regarding `CCNC(=S)Nc1ccc2c(c1)c(=O)n(C)n2Cc1ccc(Cl)cc1`, the “activity, negative = less viability” value is -1.44%. For `COC(=O)C1=CN(Cc2ccc(OC)c(OC)c2)C=C(C(=O)OC)C1c1cccs1`, the “activity, negative = less viability” value was -6.81%. Still for that read-out and setting: the value for `COCCCN1C(=O)C(CC(=O)NCc2cccs2)CC(C(=O)N2CCOCC2)=C1C` (stereo not given) was 13.1%; that for `CCC(C)C(CO)NC(=O)/C=C/[C@H]1O[C@@H](n2cnc3c(NC(=O)c4ccccc4)ncnc32)[C@H](O)[C@@H]1O` (stereo not given in full) was 3.67%; that for `CC(=O)Nc1ccc(Nc2c([N+](=O)[O-])cc(S(C)(=O)=O)cc2[N+](=O)[O-])cc1` was -24.2%. With `Cc1ccc(OS(=O)Nc2cccc3nccnc23)cc1` (stereo not given), the Potency is 11.2 µM (active).

`C=C(C)COc1ccc(-c2n[nH]c(C)c2-c2ccccc2)c(O)c1`: the Potency is 20.6 µM (active).

`C=CCNC(=O)/C(=C\c1cccc([N+](=O)[O-])c1)NC(=O)c1ccccc1`: the “activity, negative = less viability” value was 14.3%. On the same count and under the same terms, to `CC(NC(=S)Nc1ccccc1)C1COc2ccccc2O1` (stereo not given) belongs -2.44%. For the molecule `CN(C)CCNC(=O)c1ccc(Cl)c2cc3ccccc3nc12`, the Potency was 20.6 µM (active). Turning to `O=c1[nH]c(CCl)nc2cc(-c3ccc(Cl)cc3)sc12`, the Potency was 16.4 µM (active).

`Cc1nc(/N=C(\N)NC(=O)NC2CCCCC2)nc2ccccc12`: the Potency was 23.1 µM (active).

As to `CCCNC(=O)C1(C)CCN(C(=O)c2ccccc2OC(F)(F)F)C1` (stereo not given), the “activity, negative = less viability” value is 10.9%. The same measure, in the same setting: the value for `COc1ccc(C(=O)OCC(=O)Nc2cccc(C(C)=O)c2)cc1OC` was -1.17%. On the same count and under the same terms, the value for `O=C(O)C1CC(=O)N(Cc2cccnc2)C1` (stereo not given) was 9.15%.

As for `CCOC(=O)C(=Cc1ccccc1)C(=O)c1ccccc1`, the “activity, negative = less viability” value is -9.52%. The same measure, in the same setting: the value for `N#Cc1cccc(NC(=O)c2cc(C3CCCCN3C(=O)CCc3ccccc3)on2)c1` (stereo not given) was -5.5%. Consider `COc1ccccc1NC(=O)COc1ccc(C(=O)OCC(=O)N(C(C)C)C(C)C)cc1OC`, for which the “activity, negative = less viability” value was -5.95%. On the same count and under the same terms, to `COc1ccc(-c2ccc(C(=O)NC(C)C)c3occc23)c(C)c1` belongs 4.35%; to `CCOC(=O)c1[nH]ncc1CN1CCCC(C(=O)c2ccc(OC)cc2C)C1` (stereo not given), 2.6%. The same measure, in the same setting: the value for `CCN(CC)C(=O)C1=C(C)N(Cc2ccc(OC)cc2)C(=O)C(CC(=O)NCCCCc2ccccc2)C1` (stereo not given) was -11.6%; that for `c1ccc(-c2nnc(N3CCOCC3)c3ccccc23)cc1` was 0.217%. Still for that read-out and setting: the value for `O=C(O)c1cccc(NC(=O)c2cc(-c3cccc(Cl)c3)nc3ccccc23)c1` was 10.5%.

In the case of `COc1cc(OC)c(N2CC(C(=O)Nc3cc(Cl)ccc3N3CCOCC3)CC2=O)cc1Cl` (stereo not given), the Potency is 5.8 µM (active).

Take `O=[N+]([O-])c1ccccc1NCc1ccccc1Cl`: the “activity, negative = less viability” value is -10.6%. On the same count and under the same terms, the value for `COc1ccc(OC)c(C(O)c2ncc(-c3cccc(C(F)(F)F)c3)[nH]2)c1` (stereo not given) was -8.49%.

As to `O=C1C(Cl)=C(Oc2ccccc2)C(=O)c2ccccc21`, the Potency was 4.11 µM (active).

Consider `CCOC(=O)c1cc2cc(OC)ccc2n1C1CCN(C)CC1`, for which the “activity, negative = less viability” value was -25.5%.

Take `CCCCc1ccc(S(=O)(=O)NC(=O)C2(C)CCN2C(=O)c2ccccc2)cc1` (stereo not given): the “activity, negative = less viability” value is 8.41%. Still for that read-out and setting: the value for `Cc1cc(C)c(NC(=O)c2oc3ccccc3c2COc2ccccc2)c(C)c1` was -3.26%. As for `CCCCOCCCNC(=O)C[C@@H]1C[C@@]2(C(=O)OCC)CCCC=C2N(CCC2=CCCCC2)C1=O`, the Potency was 16.4 µM (active). Take `COC(=O)[C@@]1(Sc2ccc(C)cc2)CC(=O)N(c2cccc(SC)c2)[C@@H]1c1ccccc1`: the “activity, negative = less viability” value is -37.1%. For `COc1cc(C#Cc2ccc3cc(CCCO)oc(=O)c3c2)cc(OC)c1`, the Potency was 4.61 µM (active). Consider `O=C(O)CC1(CC(=O)Nc2cccc(C(F)(F)F)c2)CCCC1`, for which the “activity, negative = less viability” value is -9.72%.

For `CC(=O)c1ccc(OCC(=O)N(C)C2CCS(=O)(=O)C2)cc1` (stereo not given), the “activity, negative = less viability” value was 14.7%. Still for that read-out and setting: the value for `COc1cccc(-n2nc(C(=O)N3CCN(Cc4ccccc4)CC3)c3ccccc3c2=O)c1` was -15.9%. Same read-out and setting: the value for `Cc1ccc2nc(-c3cccnc3)c(NC3CCCC3)n2c1` was 1.6%.
